Compound activity from PubChem.
Pf growth 96h: P. falciparum growth inhibition at 96 hour, primary screen for plastid delayed-death inhibitors; Potency, µM (series often up to 28.7 µM), without a hit: at the top dose activity change, negative = inhibition, most hits filed as inhibitors; 320,000 tested, 6.9% active; P. falciparum luciferase reporter growth, 96 h; also: potency is read from the fitted curve at half-maximal effect
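96 h incubation, 37 C, 5% CO2, of luciferase-reporter P. falciparum-infected RBCs (2% hematocrit, 0.05% parasitemia final) with test compounds; endpoint luminescence.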
Pf growth 48h: P. falciparum growth inhibition at 48 hours (one generation) | P. falciparum luciferase growth in erythrocytes, 48 h | Potency, µM (top dose mostly 28.7 µM), for the others: at the top dose activity change, negative = inhibition, usual class: inhibitors | 310,000 tested, 5.9% active | AID 504832; also: potency is read from the fitted curve at half-maximal effect
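Luciferase-expressing parasites in RBCs, 2% Hct / 0.1% parasitemia final; RPMI 1640 + 0.5% Albumax; 37 C, 5% CO2, one generation; luminescence read-out, lower signal = inhibition.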
HCMV inh: inhibitors of human cytomegalovirus | activity change, negative = inhibition, % at 57.5 µM | 410,000 tested, 4.5% active | HFF cells, HCMV-luciferase reporter, 72 h; hits give low values; in the data active = activity change below about -60%; inconclusive = no clear call, values can overlap the other calls; inactive = above about -39%
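Compounds were evaluated in HFFs infected with an HCMV luciferase reporter virus (MOI 1 PFU/cell). Luciferase in lysates collected 72 h post infection served as the replication measure.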
HCV inh: HCV inhibition; Potency, µM (titrated, usually from 41.8 µM), for inactives: at the top dose activity change, negative = inhibition, actives largely listed as inhibitors; Huh7.5.1 HCVcc-Cre infection, luciferase reporter, 44 h; 340,000 tested, 3.4% active; AID 651820; also: potency is read from the fitted curve at half-maximal effect
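Antiviral activity was scored by luciferase reporter output from cells infected with HCVcc-Cre (~0.5 moi) in presence of compound, 44 h infection period, cells seeded 1,000/well 4 h prior.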
Numbers without * were called inactive; [ ] = dose if it differs, or a comment. Compounds with a hit are over-represented: about 13% of the library has one in this group of screens. Unless noted, calls follow the shape of the dose curve; as a rule, active = well fitted inhibition curve with a large enough effect; inconclusive = small, poorly fitted or top-dose-only effect, or another doubt; inactive = no such curve, though single readings can be large or run the other way. % is scaled to controls: 0 for no effect and ±100 for the full control effect.

Results for Clc1ccc(-c2nnc(-c3ccccc3)c(N3CCSCC3)n2)cc1 ?
Pf growth 96h: inconclusive; Pf growth 48h: -5.1%; HCMV inh: -10.8; HCV inh: -6.3%

What do the screens show for `COc1ccc(S(=O)(=O)N2CCCC2)cc1NC(=O)c1ccccc1`?
Pf growth 96h: 11.7µM*; Pf growth 48h: 2.8%; HCMV inh: -14.4; HCV inh: 13.1%

How did C/C(CC(C)(C)C1CCCCC1)=N\NC(N)=S do in these assays?
Pf growth 96h: 2.94µM*; HCMV inh: -87.8*; HCV inh: 2.82µM*

How did CCc1ccc(Nc2cc(C(=O)NCCCN3CCOCC3)c3ccccc3n2)cc1 do in these assays?
Pf growth 96h: 5.22µM*; HCMV inh: inconclusive; HCV inh: inconclusive

What do the screens show for `Cc1ccc(S(=O)(=O)N(C)Cc2ccc(-c3nnc4n3CCC4)cc2)cc1`?
Pf growth 96h: 10.7%; Pf growth 48h: 10.4µM*; HCMV inh: 17.0; HCV inh: 4.2%

What do the screens show for `COc1ccc(N=C2SC(CC(=O)Nc3ccccc3)C(=O)N2CC2CCCO2)cc1` (configuration not stated)?
Pf growth 96h: inconclusive; Pf growth 48h: 11.7µM*; HCMV inh: -14.7; HCV inh: -27.7%

How did CCOC(=O)CCC(NC(=O)c1ccc(NCN2C(=O)c3ccccc3C2=O)cc1)C(=O)OCC (configuration not stated) do in these assays?
Pf growth 96h: 4.15µM*; HCMV inh: 52.6; HCV inh: 14.3%

What do the screens show for `CC1CN=C(c2cc(Cl)c(N)c(Cl)c2)c2c3ccc(C(F)(F)F)cc3[n+]([O-])n21` (configuration not stated)?
HCMV inh: 40.0

What do the screens show for `CCN(CC)c1ccc(S(=O)(=O)N2CCOCC2)cc1NC(=O)CN1CCc2ccccc2C1`?
Pf growth 96h: inconclusive; Pf growth 48h: 10.4µM*; HCMV inh: -69.5*; HCV inh: inconclusive

How did Cc1ccc(C)c(Cn2c(=O)n(-c3ccccc3)c(=O)c3c4c(sc32)CCCC4)c1 do in these assays?
HCMV inh: 3.8

How did COC(=O)Cc1cc(=O)[nH]c(/N=C(\N)Nc2cccc(C)c2)n1 do in these assays?
Pf growth 96h: 11.7µM*; Pf growth 48h: 19.4%; HCMV inh: inconclusive; HCV inh: 10.5%

Results for Cc1ccc2oc(C(=O)N(Cc3ccc(N(C)C)cc3)C3CCS(=O)(=O)C3)c(C)c2c1 (configuration not stated) ?
Pf growth 96h: 4.65µM*; Pf growth 48h: inconclusive; HCMV inh: 3.6; HCV inh: -11.0%

How did O=C(NC1CCCN(Cc2ccc(Cl)cc2)C1)c1c(F)ccc(F)c1F (configuration not stated) do in these assays?
Pf growth 96h: 4.65µM*; Pf growth 48h: -12.2%; HCMV inh: 107.3; HCV inh: -12.8%

How did COC(=O)c1ccc(NC(=O)Cc2coc3cc(C)ccc23)cc1 do in these assays?
HCMV inh: -8.2

Results for CC(=O)N1c2ccc(S(=O)(=O)N3CCC(C(=O)Nc4ccccn4)CC3)cc2CC1C (configuration not stated) ?
Pf growth 96h: 5.86µM*; Pf growth 48h: inconclusive; HCMV inh: inconclusive; HCV inh: inconclusive

What do the screens show for `Cc1cc(C(=O)CSc2nnc(-c3cccc(F)c3)n2N)c(C)n1Cc1ccc2c(c1)OCO2`?
Pf growth 96h: 16.5µM*; Pf growth 48h: 11.7µM*; HCMV inh: -83.5*; HCV inh: 12.6µM*

Results for CCOC(=O)c1c(C)[nH]c(C(=O)CSc2nnc(-c3cccs3)n2Cc2ccccc2)c1C ?
Pf growth 96h: inconclusive; Pf growth 48h: inconclusive; HCMV inh: -19.1; HCV inh: inconclusive

Results for CCc1ccc(C2C(C(=O)Nc3ccccc3OC)=C(C)Nc3c(C(=O)Nc4ccc(C)cc4)cnn32)cc1 (configuration not stated) ?
HCMV inh: -34.1

What do the screens show for `O=C(c1cnc(N2CCOCC2)c2ccccc12)N1CCN(c2ccccc2F)CC1`?
HCMV inh: -8.9

What do the screens show for `CN1C(C(=O)NC(C)(C)C)=CC(c2ccc3c(c2)OCO3)=NS1(=O)=O`?
HCMV inh: -7.7

How did Cc1ccccc1NC(=O)Cc1nc(CN(C)CC(=O)Nc2cccc(F)c2)cs1 do in these assays?
Pf growth 96h: inconclusive; Pf growth 48h: inconclusive; HCMV inh: 12.3; HCV inh: inconclusive

Results for O=S1(=O)N[C@H](Cc2ccccc2)COc2cccc(F)c21 ?
HCMV inh: -22.0

Results for Cc1cccn2c(=O)c3cc(C(=O)NC(C)c4ccccc4)c(=N)n(CCOCCO)c3nc12 (configuration not stated) ?
HCMV inh: 20.6

How did Cc1ccc(C(=O)Nc2cc(C(F)(F)F)ccc2N2CCCCC2)cc1[N+](=O)[O-] do in these assays?
Pf growth 96h: 18.9%; Pf growth 48h: 13.1µM*; HCMV inh: -24.8; HCV inh: -18.5%

What do the screens show for `Cc1cccc(CCNC(=O)c2cccc(NC3=NC4CS(=O)(=O)CC4S3)c2)c1` (configuration not stated)?
Pf growth 96h: 14.7µM*; Pf growth 48h: 2.1%; HCMV inh: 2.4; HCV inh: 6.1%

How did O=C(O)c1cccc2c1Cc1cc([N+](=O)[O-])ccc1-2 do in these assays?
HCMV inh: -97.1*; HCV inh: 5.2%

What do the screens show for `Cc1ccc(-c2[nH]n3c(=O)c4c(nc3c2C)CCCC4)cc1`?
Pf growth 96h: -27.8%; Pf growth 48h: 0.0465µM*; HCMV inh: 13.4; HCV inh: 8.3%

Results for O=C(C1CC1)N1CCC(c2nc(-c3ccc(S(=O)(=O)N4CCCC4)cc3)no2)CC1 ?
Pf growth 96h: inconclusive; HCMV inh: 8.6; HCV inh: inconclusive

What do the screens show for `C/C(=N\NC(=O)c1cc2ccccc2cc1O)c1ccc(C)o1`?
Pf growth 96h: 3.8%; Pf growth 48h: inconclusive; HCMV inh: -13.8; HCV inh: -17.2%

How did COc1ccc(CNC(=O)Cc2ccc(NC(=O)N3CCCCc4ccccc43)cc2)cc1 do in these assays?
HCMV inh: 36.2

How did CCOC(=O)C1=C(O)C(=O)N(c2ccccc2)C1c1cccc([N+](=O)[O-])c1 (configuration not stated) do in these assays?
Pf growth 96h: 3.9%; Pf growth 48h: 11.3%; HCMV inh: inconclusive; HCV inh: 9.4%

How did COc1ccc(OC)c(C2C=C(C34CC5CC(CC(C5)C3)C4)NC(=S)N2)c1 (configuration not stated) do in these assays?
Pf growth 96h: 2.62µM*; Pf growth 48h: 8.28µM*; HCMV inh: inconclusive; HCV inh: 2.51µM*

Results for CC(C)Cn1c(N)c(C(=O)COC(=O)C2Cc3ccccc3CN2S(C)(=O)=O)c(=O)n(C)c1=O (configuration not stated) ?
Pf growth 96h: inconclusive; Pf growth 48h: 11.7µM*; HCMV inh: -27.8; HCV inh: 11.2µM*

How did CCOc1nc2c(c(=O)n(C)c(=O)n2C)n1Cc1ccccc1Cl do in these assays?
Pf growth 96h: -29.1%; Pf growth 48h: inconclusive; HCMV inh: -92.5*; HCV inh: inconclusive
